{"source": "PubChem BioAssay AID463173", "about": "(ICCB-Longwood Screening Facility, Harvard Medical School, 2010)", "note": "Among all 52,000 compounds or so, about 4,300 (8.3%) were called active. Cut-off read from the data, not from the text of the source: active = survival mostly below about 52% (no sharp cut-off); inactive = mostly above about 56%. For the sample, actives were picked, then their nearest neighbours and some compounds at random."}
{"tested_on": "DeltatarO mutant", "assay": "growth inhibition of S. aureus wild type versus tarO mutant, primary screen, teichoic acid synthesis inhibitors, RN4220, OD600 (AID 463173)", "conditions": "OD600, 18 h, active compounds read low, screened at 18.75 µg/mL (by protocol)"}
{"molecule": "O=C(Nc1ccc(S(=O)(=O)N2CCC(c3nc4ccccc4s3)CC2)cc1)c1ccccc1F", "survival": "57% (inactive)"}
{"molecule": "COc1ccc(-c2nc3cc(C(C)C)ccc3o2)cc1NC(=O)COc1ccc(C)cc1C", "survival": "37% (active)"}
{"molecule": "Cc1nn(C(=O)COc2ccc(Cl)cc2)c(C)c1Sc1ccccc1", "survival": "87% (inactive)"}
{"molecule": "CC(C)CC(=O)Nc1nnc(S(=O)(=O)N2CCc3ccccc32)s1", "survival": "74% (inactive)"}
{"molecule": "CCOc1ccc(N(CC)S(=O)(=O)c2cc(Br)cc3c2N(C(C)=O)C(C)C3)cc1", "note": "(stereo unspecified)", "survival": "60% (inactive)"}
{"molecule": "O=C(Nc1ccc(C(F)(F)F)cc1)C1CCC(CNS(=O)(=O)c2cccc3nsnc23)CC1", "note": "(stereo unspecified)", "survival": "49% (inactive)"}
{"molecule": "CCCCC(=O)Nc1ccc2nc(SCC(=O)N3CCOCC3)sc2c1", "survival": "87% (inactive)"}
{"molecule": "CCOC(=O)c1ccc(CN(Cc2ccccc2C)S(=O)(=O)c2ccc(F)c(C(=O)Nc3cccc(OC)c3)c2)cc1", "survival": "75% (inactive)"}
{"molecule": "CCS(=O)(=O)N1CC(=O)N(c2ccc(C)c(C)c2)C(C)(C(=O)NC2CCCCC2)C1", "note": "(stereo unspecified)", "survival": "87% (inactive)"}
{"molecule": "COc1cccc(C(=O)Nc2ccc3nc(SCCOc4ccccc4)sc3c2)c1", "survival": "75% (inactive)"}
{"molecule": "CCCCCNC(=O)c1ccc2c(c1)nc(C)n2-c1cccc(C)c1", "survival": "0% (active)"}
{"molecule": "COc1ccc(-c2c3c(=O)n(C)c(=O)n(C)c3c3n2-c2ccccc2NC3c2ccc(OC)cc2)cc1", "note": "(stereo unspecified)", "survival": "74% (inactive)"}
{"molecule": "CCCCCn1c(=N)c(S(=O)(=O)c2ccc(C)cc2)cc2c(=O)n3cc(C)ccc3nc21", "survival": "84% (inactive)"}
{"molecule": "COc1cccc(NC(=O)CCc2c(C)nc3nc(CNC(=O)c4cccc(F)c4)nn3c2C)c1", "survival": "76% (inactive)"}
{"molecule": "CC(=O)Nc1ccc(S(=O)(=O)N2CCC(c3nnnn3-c3ccccc3)CC2)cc1", "survival": "76% (inactive)"}
{"molecule": "O=C(Nc1cccc(C(F)(F)F)c1)c1ccc(F)c(S(=O)(=O)N2CCc3ccccc3C2)c1", "survival": "91% (inactive)"}
{"molecule": "CCN(CC)C(=O)c1c(NC(=O)c2cccc(C)c2)sc2c1CCC(C)C2", "note": "(stereo unspecified)", "survival": "-1% (active)"}
{"molecule": "Cn1cnc(S(=O)(=O)N2CCC(C(=O)NCc3ccc(Cl)cc3)CC2)c1", "survival": "101% (inactive)"}
{"molecule": "COc1ccc(CN(C(=O)c2ccco2)c2ccccc2)cc1", "survival": "96% (inactive)"}
{"molecule": "CCCCCn1c(NCc2ccccc2OC)nc2ccccc21", "survival": "-1% (active)"}
{"molecule": "CCc1ccc(OCC2c3cc(OC)c(OC)cc3CCN2C(=O)COc2ccccc2)cc1", "note": "(stereo unspecified)", "survival": "91% (inactive)"}
{"molecule": "COc1cc(Cl)c(C)cc1NC(=O)CC(c1ccc(F)cc1)N1Cc2ccccc2C1=O", "note": "(stereo unspecified)", "survival": "0% (active)"}
{"molecule": "Cc1oc(-c2ccccc2F)nc1CS(=O)(=O)CC(=O)N1CCN(c2ccc(Cl)cc2)CC1", "survival": "43% (active)"}
{"molecule": "COc1ccc(S(=O)(=O)Nc2ccc3oc4c(c3c2)C(=O)CC(C)(C)C4)cc1", "survival": "159% (inactive)"}
{"molecule": "COC(=O)c1ccc(NC(=O)CSc2ccc(-c3sc(-c4ccccc4)nc3C)nn2)cc1", "survival": "56% (active)"}
{"molecule": "CCOc1ccc(-n2c(=O)c3c(C)c(C)sc3n(CC(=O)NCCc3ccccc3)c2=O)cc1", "survival": "84% (inactive)"}
{"molecule": "Cc1ccc(NC(=O)C2CCCN2S(=O)(=O)c2cccc3nsnc23)c(C)c1", "note": "(stereo unspecified)", "survival": "78% (inactive)"}
{"molecule": "Cc1cccn2c(=O)cc(CSc3nnc(NC(=O)COc4ccccc4)s3)nc12", "survival": "84% (inactive)"}
{"molecule": "CCCN(C(=O)c1cc2c(=O)oc3ccccc3c2s1)c1cccc(Cl)c1", "survival": "47% (inactive)"}
{"molecule": "CS(=O)(=O)N1CCN(c2ncnc3c(-c4ccc(Cl)cc4)nsc23)CC1", "survival": "99% (inactive)"}
{"molecule": "CN1CCN(C(=O)c2ccc(N(C)S(C)(=O)=O)cc2)CC1", "survival": "107% (inactive)"}
{"molecule": "COC(=O)c1sc2cccc(F)c2c1S(=O)(=O)Nc1cc(C)c(Cl)cc1OC", "survival": "89% (inactive)"}
{"molecule": "O=C(CSc1nc(Nc2ccc(F)cc2)c2ccccc2n1)c1ccc(F)cc1", "survival": "124% (inactive)"}
{"molecule": "CCOc1ccc(NC(=O)C2CCCN(S(=O)(=O)c3c(C)noc3/C=C/N(C)C)C2)cc1", "note": "(stereo unspecified)", "survival": "94% (inactive)"}
{"molecule": "Cc1nn(-c2nc(-c3ccccc3)cc(C(F)(F)F)n2)c(C)c1Cl", "survival": "5% (active)"}
{"molecule": "O=C(Nc1ccc(F)cc1F)c1c2c(nc3ccccc13)C(=O)N(C1CCCCC1)C2", "survival": "81% (inactive)"}
{"molecule": "COCCN1Cc2cccc(C(=O)Nc3ccc(C(=O)OC)cc3)c2C1=O", "survival": "82% (inactive)"}
{"molecule": "CCOc1ccccc1Nc1sc(C(=O)c2ccc(Cl)cc2)c(N)c1S(=O)(=O)c1ccccc1", "survival": "25% (active)"}
{"molecule": "O=C(NCC(c1cccnc1)N1CCc2ccccc21)c1ccccc1Br", "note": "(stereo unspecified)", "survival": "56% (inactive)"}
{"molecule": "CCCCNC(=O)Cn1cnc2sc(C)c(S(=O)(=O)N3CCN(c4ccccc4OC)CC3)c2c1=O", "survival": "86% (inactive)"}
{"molecule": "CCOc1ccc(Nc2cc(C(=O)NCc3ccccc3Cl)c3ccccc3n2)cc1", "survival": "86% (inactive)"}
{"molecule": "NCC1Cc2ccccc2O1", "note": "(stereo unspecified)", "survival": "103% (inactive)"}
{"molecule": "COc1ccc(NC(=O)CSc2nc(-c3ccco3)cc(C(F)(F)F)n2)cc1OC", "survival": "63% (inactive)"}
{"molecule": "CC1CCCCN1C(=O)CN1CCSc2ccccc21", "note": "(stereo unspecified)", "survival": "74% (inactive)"}
{"molecule": "CC1CCc2c(sc3nnn(Cc4ccccc4Cl)c(=O)c23)C1", "note": "(stereo unspecified)", "survival": "13% (active)"}
{"molecule": "Cc1c(C(=O)Nc2cc(F)ccc2F)sc2nc(-c3ccc(F)cc3)cn12", "survival": "107% (inactive)"}
